Measurements: PubChem BioAssay (NCI)
This is part of a sample that, as a whole, favours compounds with a hit. Of some 79,000 tested, about 15% had one in any assay. Values without a mark were called inactive. Activity calls are given as the source filed them. No stated cut-off is given here; in the data, active means growth inhibition above about 70%; inactive means the rest.

Key:
[1] = NCI Yeast Anticancer Drug Screen. Data for the rad52 strain (AID 147);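 further: 0% = growth of vehicle-treated control cultures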; details: S. cerevisiae rad52 mutant growth inhibition, stronger effect = higher value
Method in brief: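 Vehicle-treated cultures served as the reference for growth inhibition of compound-exposed yeast bearing a DNA repair mutation.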

[2] = NCI Yeast Anticancer Drug Screen. Data for the wt1 strain (AID 149);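 further: 0% = growth of vehicle-treated wt1 cultures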; details: S. cerevisiae wt1 strain (SPY 50644) growth inhibition, stronger effect = higher value
Method in brief: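 Vehicle-normalised growth inhibition; strain wt1; compound exposure.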

[3] = NCI Yeast Anticancer Drug Screen. Data for the rad50EPP+ strain (AID 151);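 further: 0% = growth of vehicle-treated control cultures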; details: S. cerevisiae rad50 mutant strain, stronger effect = higher value
Method in brief: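 In this screen, rad50EPP+ yeast were exposed to compounds. Growth inhibition was scored against vehicle-treated controls.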

[4] = NCI Yeast Anticancer Drug Screen. Data for the rad50 strain (AID 155);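 further: 0% = growth of vehicle-only cultures of the same strain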; details: S. cerevisiae rad50 strain growth inhibition, stronger effect = higher value
Method in brief: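 A DNA repair-deficient yeast mutant serves as the test organism; compound-induced growth inhibition is calculated against vehicle-treated cells.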

[5] = NCI Yeast Anticancer Drug Screen. Data for the mec2-1 strain (AID 157); details: S. cerevisiae mec2-1 strain, stronger effect = higher value
Method in brief: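 Vehicle-treated cultures served as reference for growth inhibition of compound-exposed mec2-1 yeast.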

[6] = NCI Yeast Anticancer Drug Screen. Data for the rad14 strain (AID 159);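 further: 0% = growth of vehicle-treated control cultures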; details: S. cerevisiae rad14 strain growth inhibition, stronger effect = higher value
Method in brief: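 Vehicle-treated cultures served as the baseline for growth inhibition of a DNA repair-mutant yeast strain exposed to each compound.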

[7] = NCI Yeast Anticancer Drug Screen. Data for the sgs1 mgt1 strain (AID 161);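 further: 0% = growth of cultures given vehicle only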; details: S. cerevisiae sgs1 mgt1 strain, stronger effect = higher value
Method in brief: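 Inhibition of yeast growth, normalised to vehicle-treated controls, is reported for a strain bearing genetic alterations in DNA damage repair.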

[8] = NCI Yeast Anticancer Drug Screen. Data for the CLN2oe strain (AID 163);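 further: 0% = growth of vehicle-only control cultures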; details: S. cerevisiae CLN2oe strain, stronger effect = higher value
Method in brief: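 Inhibition relative to vehicle-treated yeast is reported. Cells: strain with genetic alteration in cell-cycle control, grown with compound.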

[9] = NCI Yeast Anticancer Drug Screen. Data for the cln2 rad14 strain (AID 165);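 further: 0% = growth equal to vehicle treated cultures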; details: S. cerevisiae cln2 rad14 strain, stronger effect = higher value
Method in brief: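 Each compound was tested on cln2 rad14 yeast. Inhibition of growth was calculated against vehicle-exposed controls.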

[10] = NCI Yeast Anticancer Drug Screen. Data for the bub3 strain (AID 167); details: S. cerevisiae bub3 mutant strain, stronger effect = higher value
Method in brief: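 Inhibition values come from growth of compound-treated mutant yeast normalised to vehicle-treated controls.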

[11] = NCI Yeast Anticancer Drug Screen. Data for the wt2 strain (AID 169);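 further: 0% = growth of vehicle-treated yeast cultures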; details: S. cerevisiae wt2 strain growth inhibition, stronger effect = higher value
Method in brief: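 Inhibition of yeast growth was determined after compound treatment, normalised to controls receiving only vehicle.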

[12] = NCI Yeast Anticancer Drug Screen. Data for the mlh1 strain (AID 171);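 further: 0% = growth of vehicle-treated control cultures of the same strain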; details: S. cerevisiae mlh1 strain growth inhibition, stronger effect = higher value
Method in brief: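 Vehicle-normalised growth inhibition of a repair- or checkpoint-altered yeast strain following compound treatment.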

[13] = NCI Yeast Anticancer Drug Screen. Data for the sgs1 strain (AID 173);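 further: 0% = growth of vehicle-only control cultures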; details: S. cerevisiae sgs1 mutant, stronger effect = higher value
Method in brief: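 Screen format: yeast with repair or checkpoint alterations, compound exposure, growth read relative to vehicle.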

[14] = NCI Yeast Anticancer Drug Screen. Data for the mlh1 rad18 strain (AID 175); details: S. cerevisiae mlh1 rad18 strain growth inhibition, stronger effect = higher value
Method in brief: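 Vehicle-treated cultures served as the reference for growth inhibition in a yeast strain carrying DNA damage repair alterations exposed to each compound.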

[15] = NCI Yeast Anticancer Drug Screen. Data for the rad18 strain (AID 177); details: S. cerevisiae rad18 mutant growth inhibition, stronger effect = higher value
Method in brief: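 Test articles were incubated with altered yeast defective in DNA damage repair. Results are given as inhibition of growth versus vehicle.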

[16] = at 5.0 µM (retest, dose inferred, filed as 0.5)
[17] = at 50.0 µM (retest, dose inferred, filed as 5.0)

C=CC[N+]12CN3CN(CN(C3)C1)C2
growth inhibition ([1]; at 1.2 µM): -8% | growth inhibition ([1]; at 3.7 µM): 5% | growth inhibition ([1]; at 11.0 µM): -11% | growth inhibition ([1]; at 33.0 µM): -5% | growth inhibition ([1]; at 100.0 µM): 29% | growth inhibition ([2]; at 1.2 µM): -10% | growth inhibition ([2]; at 3.7 µM): -28% | growth inhibition ([2]; at 11.0 µM): -21% | growth inhibition ([2]; at 33.0 µM): -23% | growth inhibition ([2]; at 100.0 µM): 41% | growth inhibition ([3]; at 1.2 µM): 7% | growth inhibition ([3]; at 3.7 µM): 2% | growth inhibition ([3]; at 11.0 µM): -31% | growth inhibition ([3]; at 33.0 µM): 16% | growth inhibition ([3]; at 100.0 µM): 68% | growth inhibition ([4]; at 1.2 µM): 8% | growth inhibition ([4]; at 3.7 µM): -1% | growth inhibition [4, 16]: 38% | growth inhibition ([4]; at 11.0 µM): -21% | growth inhibition ([4]; at 33.0 µM): -3% | growth inhibition [4, 17]: 65% | growth inhibition ([4]; at 50.0 µM): 29.8% | growth inhibition ([4]; at 100.0 µM): 32% | growth inhibition ([5]; at 1.2 µM): -12% | growth inhibition ([5]; at 3.7 µM): -24% | growth inhibition [5, 16]: 43% | growth inhibition ([5]; at 11.0 µM): -31% | growth inhibition ([5]; at 33.0 µM): 45% | growth inhibition [5, 17]: 70% (active) | growth inhibition ([5]; at 50.0 µM): 20.6% | growth inhibition ([5]; at 100.0 µM): 98% (active) | growth inhibition ([6]; at 1.2 µM): -35% | growth inhibition ([6]; at 3.7 µM): -34% | growth inhibition ([6]; at 11.0 µM): -31% | growth inhibition ([6]; at 33.0 µM): -16% | growth inhibition ([6]; at 100.0 µM): 31% | growth inhibition [7, 16]: -2% | growth inhibition [7, 17]: 98% (active) | growth inhibition ([7]; at 50.0 µM): 59.8% | growth inhibition ([8]; at 1.2 µM): -24% | growth inhibition ([8]; at 3.7 µM): -32% | growth inhibition ([8]; at 11.0 µM): -17% | growth inhibition ([8]; at 33.0 µM): -9% | growth inhibition ([8]; at 100.0 µM): 70% (active) | growth inhibition [9, 16]: 67% | growth inhibition [9, 17]: 96% (active) | growth inhibition ([9]; at 50.0 µM): 7.55% | growth inhibition ([10]; at 1.2 µM): -1% | growth inhibition ([10]; at 3.7 µM): 12% | growth inhibition [10, 16]: 20% | growth inhibition ([10]; at 11.0 µM): 12% | growth inhibition ([10]; at 33.0 µM): 75% (active) | growth inhibition [10, 17]: 97% (active) | growth inhibition ([10]; at 50.0 µM): 2.1% | growth inhibition ([10]; at 100.0 µM): 94% (active) | growth inhibition ([11]; at 1.2 µM): -49% | growth inhibition ([11]; at 3.7 µM): -52% | growth inhibition ([11]; at 11.0 µM): -52% | growth inhibition ([11]; at 33.0 µM): -28% | growth inhibition ([11]; at 100.0 µM): 23% | growth inhibition ([12]; at 1.2 µM): -25% | growth inhibition ([12]; at 3.7 µM): -22% | growth inhibition ([12]; at 11.0 µM): -23% | growth inhibition ([12]; at 33.0 µM): 13% | growth inhibition ([12]; at 100.0 µM): 74% (active) | growth inhibition ([13]; at 1.2 µM): -20% | growth inhibition ([13]; at 3.7 µM): -17% | growth inhibition ([13]; at 11.0 µM): -21% | growth inhibition ([13]; at 33.0 µM): -4% | growth inhibition ([13]; at 100.0 µM): 43% | growth inhibition [14, 16]: 38% | growth inhibition [14, 17]: 52% | growth inhibition ([14]; at 50.0 µM): 10.2% | growth inhibition ([15]; at 1.2 µM): 18% | growth inhibition ([15]; at 3.7 µM): 19% | growth inhibition ([15]; at 11.0 µM): -13% | growth inhibition ([15]; at 33.0 µM): 13% | growth inhibition ([15]; at 100.0 µM): 12%

CC(=O)O/C(=C1\C[C@H]2[C@@H]3CC=C4C[C@@H](OC(C)=O)CC[C@]4(C)[C@H]3CC[C@]2(C)C1=O)C(F)(F)F
growth inhibition ([1]; at 1.2 µM): -2% | growth inhibition ([1]; at 3.7 µM): -1% | growth inhibition ([1]; at 11.0 µM): -5% | growth inhibition ([1]; at 33.0 µM): -3% | growth inhibition ([1]; at 100.0 µM): 0% | growth inhibition ([2]; at 1.2 µM): -1% | growth inhibition ([2]; at 3.7 µM): 1% | growth inhibition ([2]; at 11.0 µM): 2% | growth inhibition ([2]; at 33.0 µM): 0% | growth inhibition ([2]; at 100.0 µM): 4% | growth inhibition ([3]; at 1.2 µM): 1% | growth inhibition ([3]; at 3.7 µM): 6% | growth inhibition ([3]; at 11.0 µM): 5% | growth inhibition ([3]; at 33.0 µM): 3% | growth inhibition ([3]; at 100.0 µM): 1% | growth inhibition ([4]; at 1.2 µM): 3% | growth inhibition ([4]; at 3.7 µM): -1% | growth inhibition [4, 16]: 18% | growth inhibition ([4]; at 11.0 µM): 7% | growth inhibition ([4]; at 33.0 µM): 2% | growth inhibition [4, 17]: 18% | growth inhibition ([4]; at 50.0 µM): 76.1% (active) | growth inhibition ([4]; at 100.0 µM): 0% | growth inhibition ([5]; at 1.2 µM): 2% | growth inhibition ([5]; at 3.7 µM): 4% | growth inhibition [5, 16]: 19% | growth inhibition ([5]; at 11.0 µM): 4% | growth inhibition ([5]; at 33.0 µM): 5% | growth inhibition [5, 17]: 3% | growth inhibition ([5]; at 50.0 µM): 80.5% (active) | growth inhibition ([5]; at 100.0 µM): 14% | growth inhibition ([6]; at 1.2 µM): 1% | growth inhibition ([6]; at 3.7 µM): -4% | growth inhibition ([6]; at 11.0 µM): 0% | growth inhibition ([6]; at 33.0 µM): -7% | growth inhibition ([6]; at 100.0 µM): 22% | growth inhibition [7, 16]: 2% | growth inhibition [7, 17]: 18% | growth inhibition ([7]; at 50.0 µM): 77.8% (active) | growth inhibition ([8]; at 1.2 µM): -140% | growth inhibition ([8]; at 3.7 µM): 4% | growth inhibition ([8]; at 11.0 µM): 2% | growth inhibition ([8]; at 33.0 µM): 1% | growth inhibition ([8]; at 100.0 µM): 6% | growth inhibition [9, 16]: 37% | growth inhibition [9, 17]: -1% | growth inhibition ([9]; at 50.0 µM): 94% (active) | growth inhibition ([10]; at 1.2 µM): -1% | growth inhibition ([10]; at 3.7 µM): 1% | growth inhibition [10, 16]: -10% | growth inhibition ([10]; at 11.0 µM): 10% | growth inhibition ([10]; at 33.0 µM): 3% | growth inhibition [10, 17]: 13% | growth inhibition ([10]; at 50.0 µM): 61.7% | growth inhibition ([10]; at 100.0 µM): 6% | growth inhibition ([11]; at 1.2 µM): -1% | growth inhibition ([11]; at 3.7 µM): 0% | growth inhibition ([11]; at 11.0 µM): -2% | growth inhibition ([11]; at 33.0 µM): -1% | growth inhibition ([11]; at 100.0 µM): 2% | growth inhibition ([12]; at 1.2 µM): 4% | growth inhibition ([12]; at 3.7 µM): 4% | growth inhibition ([12]; at 11.0 µM): 3% | growth inhibition ([12]; at 33.0 µM): -20% | growth inhibition ([12]; at 100.0 µM): 11% | growth inhibition ([13]; at 1.2 µM): 2% | growth inhibition ([13]; at 3.7 µM): 3% | growth inhibition ([13]; at 11.0 µM): 4% | growth inhibition ([13]; at 33.0 µM): 3% | growth inhibition ([13]; at 100.0 µM): 2% | growth inhibition [14, 16]: 9% | growth inhibition [14, 17]: 9% | growth inhibition ([14]; at 50.0 µM): 63.5% | growth inhibition ([15]; at 1.2 µM): -4% | growth inhibition ([15]; at 3.7 µM): -3% | growth inhibition ([15]; at 11.0 µM): 3% | growth inhibition ([15]; at 33.0 µM): -3% | growth inhibition ([15]; at 100.0 µM): -6%
